Assay outcomes: PubChem BioAssay, National Center for Advancing Translational Sciences (NCATS)
PLK1 PBD block = qHTS for Inhibitors of PLK1-PDB (polo-like kinase 1 - polo-box domain): Primary Screen | Serine/threonine-protein kinase PLK1 (Homo sapiens), P53350 | Plk1 PBD binding of FITC phosphopeptide, fluorescence polarization | Potency, µM, for the others: max response, negative = inhibition, hits mostly inhibitors | 360,000 tested, 2.8% active | AID 720504, 2013; further: potency means the concentration at half of the fitted maximal effect; series mostly up to about 57 µM; on the % scale 0 is the no-effect control and ±100 the full control effect; nearly all actives have a fitted effect of over 65% in size
PI5P4Ka inh = qHTS for Inhibitors of phosphatidylinositol 5-phosphate 4-kinase (PI5P4K) | max response, % | PI5P4Kalpha enzyme, ADP-Glo luminescence, 60 min; active compounds read low | 330,000 tested, 1.2% active | AID 652105, 2013; active means max response of -50% or lower; inconclusive means between -30% and -50%; inactive means -30% or higher; further: value at the top dose of about 77 µM; on the % scale 0 is the no-effect control and ±100 the full control effect
Target sequence (P48426 whole entry, looked up): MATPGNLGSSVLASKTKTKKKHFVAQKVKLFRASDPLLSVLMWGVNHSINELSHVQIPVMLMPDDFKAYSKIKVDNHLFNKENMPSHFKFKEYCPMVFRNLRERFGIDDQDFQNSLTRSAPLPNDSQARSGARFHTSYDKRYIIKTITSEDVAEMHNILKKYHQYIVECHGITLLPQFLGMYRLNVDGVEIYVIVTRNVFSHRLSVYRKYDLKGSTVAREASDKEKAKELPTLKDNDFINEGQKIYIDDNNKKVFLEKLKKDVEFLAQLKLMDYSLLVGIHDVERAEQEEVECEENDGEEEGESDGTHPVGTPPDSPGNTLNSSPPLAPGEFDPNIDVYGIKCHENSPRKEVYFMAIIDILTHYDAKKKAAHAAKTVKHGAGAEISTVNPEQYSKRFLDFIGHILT
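Human PI5P4Kalpha with substrate in 0.038 M HEPES pH 7.4, 0.28 mM EGTA, 0.1% CHAPS, 5% DMSO; reaction started with 5 microM ATP (final), 60 min at room temperature. ADP formed read by ADP-Glo luminescence.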
JMJD2A Tudor = qHTS Assay for Inhibitors of JMJD2A-Tudor Domain. Lysine-specific demethylase 4A (Homo sapiens), O75164. Potency, µM (highest dose often 114 µM), without a hit: at the top dose activity change, negative = inhibition, hits mostly inhibitors. AlphaScreen JMJD2A-Tudor / H3K4me3 peptide binding. 390,000 tested, 4.4% active; further: potency means the concentration at half of the fitted maximal effect; on the % scale 0 is the no-effect control and ±100 the full control effect; nearly all actives have a fitted effect of over 50% in size
BAZ2B inh = qHTS Assay for Inhibitors of BAZ2B; Potency, µM (titrated, usually from 114 µM), for inactives: top-dose activity change, negative = inhibition, actives largely listed as inhibitors; AlphaScreen BAZ2B-H3K14Ac peptide displacement; Bromodomain adjacent to zinc finger domain protein 2B (Homo sapiens), Q9UIF8; 360,000 tested, 4.4% active; further: potency means the concentration at half of the fitted maximal effect; on the % scale 0 is the no-effect control and ±100 the full control effect; nearly all actives have a fitted effect of over 60% in size
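In this displacement format the biotinylated H3(5-23) peptide acetylated at Lys14 serves as ligand at 50 nM, with BAZ2B at 50 nM in PBS pH 7.4 containing 0.01% Tween-20. Donor and acceptor beads are 10 ug/mL final.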
HP1b chromo inh = HTS for Inhibitors of HP1-beta Chromodomain Interactions with Methylated Histone Tails; Potency, µM (titrated, usually from 114 µM), without a hit: at the highest dose activity change, negative = inhibition, usual class: inhibitors; 390,000 tested, 0.56% active; AlphaScreen HP1-beta / biotin-H3K9me3 peptide binding; further: potency means the concentration at half of the fitted maximal effect; nearly all actives have a fitted effect of over 70% in size
Target sequence (P83916 whole entry, looked up): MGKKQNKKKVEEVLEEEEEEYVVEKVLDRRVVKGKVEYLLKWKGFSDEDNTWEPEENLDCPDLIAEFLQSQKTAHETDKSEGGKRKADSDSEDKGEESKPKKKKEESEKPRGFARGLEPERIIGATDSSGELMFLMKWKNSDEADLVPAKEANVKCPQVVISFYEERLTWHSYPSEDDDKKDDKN
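AlphaScreen: HP1-beta (50 nM) preformed 30 min with biotin-H3(1-18)K9me3 peptide (50 nM) in PBS pH 7.4, 0.01% Tween-20. Compound added for 30 min at RT, then streptavidin donor/nickel chelate acceptor beads (10 ug/mL) for 30 min.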
G9a inh-1 = qHTS Assay for Inhibitors of Histone Lysine Methyltransferase G9a; Histone-lysine N-methyltransferase EHMT2 (Homo sapiens), Q96KQ7; G9a H3K9 monomethylation, AlphaScreen, 2 h; AID 504332, 2011; 350,000 tested, 8.8% active; Potency, µM (series often up to 102 µM), inactives show at the top dose activity, negative = inhibition, usual class: inhibitors; further: potency means the concentration at half of the fitted maximal effect; on the % scale 0 is the no-effect control and ±100 the full control effect; nearly all actives have a fitted effect of over 75% in size
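G9a (20 nM) was preincubated 15 min with compound, then reacted 2 h at room temperature with 500 nM biotin-H3K9 peptide and 20 µM SAM. Monomethyl-H3K9 detected by AlphaScreen using anti-H3K9me1 antibody.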
JMJD2E confirm = Confirmation qHTS Assay for Inhibitors of Human Jumonji Domain Containing 2E (JMJD2E); shares compounds with JMJD2A Tudor; AID 2677, 2010; Recombinant JMJD2E, FDH-coupled NADH fluorescence (FDH is formaldehyde dehydrogenase); Potency, µM (highest dose often 56.8 µM), without a hit: at the top dose activity change, negative = inhibition, usual class: inhibitors; 140 tested, 93% active
FDH inh = Counterscreen for JMJD2E Inhibitors: qHTS Assay for Inhibitors of Formaldehyde Dehydrogenase (FDH); shares compounds with JMJD2A Tudor; FDH enzyme assay, NADH fluorescence kinetic; Potency, µM (highest dose often 56.7 µM), for inactives: at the highest dose activity, negative = inhibition, most hits filed as inhibitors; 140 tested, 10% active
G9a inh-2 = qHTS Assay for Inhibitors of Histone Lysine Methyltransferase G9a: Hit Confirmation; AID 588344, 2011; 370 tested, 89% active; Potency, µM, actives largely listed as inhibitors; shares compounds with JMJD2A Tudor; G9a H3K9 monomethylation, AlphaScreen, 2 h; further: potency means the concentration at half of the fitted maximal effect; nearly all actives have a fitted effect of over 65% in size
RGS4 inh = qHTS for Inhibitors of Regulator of G Protein Signaling(RGS) 4: Hit Validation; shares compounds with JMJD2A Tudor; 25 tested, 80% active; RGS4 GAP activity, Transcreener GDP fluorescence polarization; AID 602388, 2012; Potency, µM, most hits filed as inhibitors
Starred values were filed as active, the others as inactive; ? = inconclusive; nt = no result shown; [ ] = another dose, or the depositor's remark. Shown are actives, neighbours in structure and some others; about 12% of the full set was active somewhere. Unless noted, the call rests on the fitted dose curve; in most records, active means well fitted curve in the direction sought with a large enough effect; inconclusive means small, poorly fitted or top-dose-only effect, or another doubt; inactive means no such curve, though single readings can be large; an effect the other way counts as inactive or inconclusive.

SMILES	PLK1 PBD block	PI5P4Ka inh	JMJD2A Tudor	BAZ2B inh	HP1b chromo inh	G9a inh-1	G9a inh-2	others
O=C(Nc1sc2c(c1C(=O)Nc1cccc(Cl)c1)CCCC2)c1cccs1	nt	nt	71µM*	-35%	-19%	1.6µM*	4.1*
CN(C)c1ccc(C(c2nnnn2CCOC(=O)Nc2ccc(Cl)cc2)N2CCOCC2)cc1 (configuration not stated)	-5%	5	?	45µM*	?	?	18*
NC(c1ccccc1)c1csc(Nc2cc(Oc3ccccc3)ncn2)n1 (configuration not stated)	1%	-7	nt	nt	nt	nt	nt
O=S(=O)(NN1CCOCC1)c1ccc(Br)cc1	7.5µM*	-4	-3%	0%	40%	0.4µM*	1.6*
CCn1c(=S)[nH]c2cc(Cl)ccc21	-9%	-4	-13%	-8%	47%	nt	nt
Cc1cc(NC(=S)NC(=O)c2ccco2)c2ccccc2n1	-15%	4	?	-5%	16%	?	nt
CCCc1ccc(OCC(=O)Nc2sc(C(=O)OCC)c(C)c2C(=O)OCC)cc1	nt	nt	6%	7%	37%	5%[59 µM]	nt
CCNCCC(CCC(C)C)c1ccc2c(c1)OCO2 (configuration not stated)	10%	1	?	79µM*	-6%	1.6µM*	11*
COC(=O)c1c(-c2cccs2)csc1NC(=O)COc1ccccc1	nt	nt	-28%	?	-8%	1.8µM*	4.1*
CC1(c2nnnn2-c2ccc3c(c2)OCCO3)CCC(=O)N1Cc1cccnc1 (configuration not stated)	-6%	-1	nt	nt	nt	nt	nt
CCN(CC)c1ccc(NC(=O)c2cncc(Br)c2)cc1	-17%	-3	50µM*	35µM*	?	?	3.5*
Cc1ccc(-c2nc3cccc(C)n3c2Nc2ccc(F)cc2)o1	nt	nt	56µM*	nt	?	nt	nt	RGS4 inh=19*
CCOC(=O)C1CCN(Cc2ccc(O)c3ncccc23)CC1	27µM*	nt	10µM*	4µM*	-12%	4µM*	nt	JMJD2E confirm=13µM*;FDH inh=?
O=C(CN1C(=O)CCc2cc(Br)ccc21)Nc1ccc(OC(F)(F)F)cc1	nt	nt	-10%	-13%	14%[57 µM]	7%[59 µM]	nt
COc1ccc(-n2nc3cc(C)c(N)cc3n2)cc1Cl	-12%	-18	56µM*	79µM*	15%	0.71µM*	0.5*
COc1ccc(Cc2nnc(SCc3ccc([N+](=O)[O-])cc3)o2)cc1	-26%	-5	-35%	?	?	-7%	nt
CC1(C)Cc2c(c(N3CCOCC3)nc3sc(C(N)=O)c(N)c23)CO1	-6%	-5	-10%	-32%	19%	4%[12.7 µM]	nt
CCCNC(=O)CCNC(=O)c1ccc(C(C)(C)C)cc1	-4%	nt	-9%	-6%	9%	?	nt
COc1ccccc1Nc1nc(N)nc(CN2CCCCC2)n1	-10%	5	-17%	-38%	7%	?	nt
Cc1ccc(-c2cc(-c3ccccc3)c(C#N)c(SCC(O)CS(=O)(=O)Cc3ccccc3)n2)cc1 (configuration not stated)	nt	nt	-15%	-8%	-2%	?	nt
CCN(CC)C(=O)c1sc2c(c1C)c(=O)n(CCc1ccccc1)c(=O)n2Cc1ccc(C)cc1	nt	nt	-5%	-5%	29%	-2%[59 µM]	nt
Cc1cccc(OCC(=O)N(C)CCc2ccccn2)c1	-4%	-4	?	35µM*	?	?	10*
CN(C)c1ccc(NC(=O)Nc2cccc(Cl)c2)cc1	-10%	nt	?	40µM*	-31%	1.1µM*	1.4*
COc1ccc(-c2noc(CSc3nnc(C)n3-c3ccc(F)cc3)n2)cc1	nt	nt	-11%	-10%	23%	-26%[59 µM]	nt
O=C(NCCc1ccccc1)c1cnc2n(c1=O)CCS2	-14%	-4	-12%	nt	6%	-43%	nt
SMILES	PLK1 PBD block	PI5P4Ka inh	JMJD2A Tudor	BAZ2B inh	HP1b chromo inh	G9a inh-1	G9a inh-2	others
CCn1c2ccccc2c2cc(NC(=O)N3CCOCC3)ccc21	-1%	0	-18%	?	-11%	?	10*
O=C(Nc1ccc(N2CCCCCC2)cc1)c1ccccc1Cl	-1%	4	32µM*	28µM*	35µM*	2.5µM*	7.1*
CCc1ccc(-c2nc(CS(=O)CC(=O)NCCCN3CCOCC3)c(C)o2)cc1 (configuration not stated)	?	-7	-28%	-23%	33%	?	nt
CCOc1cccc(CNc2ccc(O)cc2)c1OCc1ccccc1Cl	-6%	-19	45µM*	?	?	4.5µM*	3.2*
CCCCOC(=O)c1cccc(NC(=O)c2cc3ccccc3o2)c1	nt	nt	16%	39%	59%	37%[59 µM]	nt
CCC(Sc1nnnn1C)C(=O)Nc1ccc(C(C)=O)cc1 (configuration not stated)	-16%	-9	-3%	?	7%	?	11*
COc1ccc(N2CCN(C(=O)C3CCN(c4nc5ccc(C)cc5[nH]4)CC3)CC2)cc1	nt	nt	-26%	-31%	9%[57 µM]	?	nt
c1csc(Cc2nn3c(-c4n[nH]c5c4CCC5)nnc3s2)c1	2.7µM*	?	?	?	-15%	?	13*
